HepG2 tox: qHTS for Inhibitors of TGF-b: Cytotox Counterscreen. HepG2 CAGA-GFP viability, ATP luminescence, 18 h. Potency, µM (doses to about 46.1 µM), for the others: top-dose activity change, negative = cytotoxicity, actives largely listed as cytotoxic. 410,000 tested, 0.76% active. AID 588856, 2011; note: potency is the fitted concentration of half-maximal effect
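CellTiter-Glo luminescence gave cytotoxicity after 18 hours at 37 degrees C. The cells were HepG2 CAGA-GFP in 1% FBS DMEM, stimulated with 500 pg/mL TGF-beta after compound addition. %Activity was normalised to no-cell wells (complete cell-killing) and DMSO (no toxicity), and curves were fitted and classified.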
ATXN2 expr inh: Primary qHTS for Inhibitors of ATXN expression; HEK-293 ATXN2-luciferase reporter, luminescence, 24 h; Potency, µM (doses to about 57 µM), inactives show top-dose activity change, negative = inhibition, most hits filed as inhibitors; 360,000 tested, 0.72% active; note: potency is the fitted concentration of half-maximal effect; % is set by controls: 0 for no effect and ±100 for the full control effect; nearly all actives have a fitted effect of over 55% in size
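qHTS (up to 57 uM final) was run with 24 h compound exposure of reporter cells at 37 °C. Each well was multiplexed: SteadyGlo luminescence measured ATXN2-luciferase expression after a fluorogenic Gly-Phe-AFC viability readout (25 uM final).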
ATXN viability: Viability Counterscreen for Primary qHTS for Inhibitors of ATXN expression; S2 cells (HEK-293 line with an ATXN2-luciferase reporter) viability, CellTiter-Fluor protease fluorescence, 24 h; Potency, µM (series often up to 56.7 µM), most hits filed as cytotoxic; 400,000 tested, 0.49% active; AID 651635, 2014; note: potency is the fitted concentration of half-maximal effect; nearly all actives have a fitted effect of over 40% in size
IL-1B inflam inh: qHTS for Inhibitors of Inflammasome Signaling: IL-1-beta AlphaLISA Primary Screen; 360,000 tested, 4.7% active; THP-1 LPS/ATP IL-1B secretion, AlphaLISA, 16 h; active compounds read low; activity change, % at 57.5 µM; AID 743279, 2014; in the data active = activity change below about -50%; inconclusive = mostly about -30% to -49%; note: % is set by controls: 0 for no effect and ±100 for the full control effect
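THP-1 cells pretreated 1 hr with compounds (up to 57.5 uM final), then stimulated with LPS (250 ng/mL final) plus ATP (1.25 mM final); secreted IL-1B measured by AlphaLISA after 16 hr, decreased signal indicating inhibition.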
TGFb SMAD3 inh: qHTS for Inhibitors of TGF-b. HepG2 CAGA-GFP TGF-b/SMAD3 reporter, GFP fluorescence, 18 h; TGF-beta stimulated, 500 pg/mL final. Potency, µM (highest dose often 46.1 µM), for inactives: top-dose activity, negative = inhibition, hits mostly inhibitors. 410,000 tested, 1.2% active; note: potency is the fitted concentration of half-maximal effect; % is set by controls: 0 for no effect and ±100 for the full control effect; nearly all actives have a fitted effect of over 65% in size
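Cell-based qHTS in HEPG2 carrying a CAGA-GFP Smad reporter; compounds added before 500 pg/mL final TGF-beta, 18 h incubation at 37 degrees C, GFP fluorescence quantified per cell by imaging cytometry.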
Numbers without * were called inactive. Compounds with a hit are over-represented: about 5.7% of the library has one in this group of screens. Unless noted, calls come from the whole dose curve; as a rule, active = well fitted curve in the direction sought with a large enough effect; inconclusive = small, poorly fitted or top-dose-only effect, or another doubt; inactive = no such curve, though single readings can be large; an effect the other way counts as inactive or inconclusive.

What do the screens show for `O/N=C1/CCc2cccc3cccc1c23`?
HepG2 tox: -2%; ATXN2 expr inh: 16%; ATXN viability: inactive; IL-1B inflam inh: 16; TGFb SMAD3 inh: -1%

Results for COc1ccccc1CNc1nc(NCc2ccc3occc3c2)c2sccc2n1 ?
HepG2 tox: 11µM*; ATXN2 expr inh: inconclusive; ATXN viability: inconclusive; IL-1B inflam inh: -100*; TGFb SMAD3 inh: inconclusive

How did COc1ccc2oc(C(=O)Nc3ccc(N4CCOCC4)cc3)c(C)c2c1 do in these assays?
HepG2 tox: 0%; ATXN2 expr inh: -7%; ATXN viability: inactive; IL-1B inflam inh: -57*; TGFb SMAD3 inh: -3%

What do the screens show for `Clc1cccc(N/N=C/c2ccncc2)c1`?
HepG2 tox: -23%; ATXN2 expr inh: 15%; ATXN viability: inactive; IL-1B inflam inh: -53*; TGFb SMAD3 inh: -20%

How did O=c1c(Cl)c(N2CCCCC2)cnn1-c1nc2ccccc2[nH]1 do in these assays?
HepG2 tox: -41%; ATXN2 expr inh: inconclusive; ATXN viability: inactive; IL-1B inflam inh: -15; TGFb SMAD3 inh: -1%

What do the screens show for `COc1cccc(CNc2nc3cc(-c4ccc(OC)cc4C)sc3c(=O)n2C)c1`?
HepG2 tox: -24%; ATXN2 expr inh: -11%; ATXN viability: inactive; IL-1B inflam inh: -15; TGFb SMAD3 inh: inconclusive

How did Cc1nc(N2CCN(C)CC2)c2c(C)c(C(=O)Nc3ccc(F)cc3)sc2n1 do in these assays?
HepG2 tox: 1%; ATXN2 expr inh: -11%; ATXN viability: inactive; IL-1B inflam inh: -78*; TGFb SMAD3 inh: 47%

Results for CCOc1ccc(N=Cc2ccc([N+](=O)[O-])cc2)c(O)c1 ?
HepG2 tox: -100%; ATXN viability: inconclusive; IL-1B inflam inh: -52*; TGFb SMAD3 inh: inconclusive

How did O=[N+]([O-])c1ccc(N2N=C(c3ccco3)CC2c2ccccc2)cc1 (stereo unspecified) do in these assays?
HepG2 tox: -1%; ATXN2 expr inh: 0%; ATXN viability: inactive; IL-1B inflam inh: -55*; TGFb SMAD3 inh: -2%

How did O=C(Nc1ccccc1)c1ccc(CSc2ccccn2)cc1 do in these assays?
HepG2 tox: -47%; ATXN2 expr inh: 14%; ATXN viability: inactive; IL-1B inflam inh: -12; TGFb SMAD3 inh: 13%

How did Cc1cc2nc(-c3ccc[nH]c3=O)[nH]c2cc1C do in these assays?
HepG2 tox: 0.89µM*; IL-1B inflam inh: -14; TGFb SMAD3 inh: inconclusive

How did C[n+]1c2n(c3ccccc31)N=C(c1ccc(Cl)cc1)CS2 do in these assays?
HepG2 tox: -13%; ATXN2 expr inh: inconclusive; ATXN viability: inactive; IL-1B inflam inh: -74*; TGFb SMAD3 inh: 0%

Results for CCOc1ccccc1CN1CCNC(=O)C1CC(=O)N(C)Cc1nonc1C (stereo unspecified) ?
HepG2 tox: 0%; ATXN2 expr inh: -4%; ATXN viability: inactive; IL-1B inflam inh: -57*; TGFb SMAD3 inh: inconclusive

Results for CCOC(=O)c1ccc(NS(=O)(=O)c2ccc3[nH]c4c(c3c2)CCCCC4)cc1 ?
HepG2 tox: 25µM*; ATXN2 expr inh: inconclusive; ATXN viability: inconclusive; TGFb SMAD3 inh: inconclusive

What do the screens show for `O=C(Nc1ccc(CN2CCCCC2)cc1)Nc1ccccc1Cl`?
HepG2 tox: -26%; ATXN2 expr inh: -14%; ATXN viability: inactive; IL-1B inflam inh: inconclusive; TGFb SMAD3 inh: -4%

Results for Cc1cc(C)cc(NS(=O)(=O)c2ccc3[nH]cc(C(=O)NCc4ccco4)c(=O)c3c2)c1 ?
HepG2 tox: -51%; ATXN2 expr inh: inconclusive; ATXN viability: inconclusive; IL-1B inflam inh: -56*; TGFb SMAD3 inh: inconclusive

Results for OCc1cn(-c2ccccc2)nc1-c1cc2ccccc2o1 ?
HepG2 tox: -24%; ATXN2 expr inh: 107%; ATXN viability: inactive; IL-1B inflam inh: -16; TGFb SMAD3 inh: inconclusive

Screening data from PubChem BioAssay.
